# The entries come from a sample that favours hits as a whole.
# Cruzain inh Det = inhibitors of Trypanosoma cruzi cruzain with detergent | P25779 | purified cruzain, Z-FR-AMC fluorescence, 0.01% Triton | Potency, µM, inactives show max response, negative = inhibition, hits mostly inhibitors | hit rate 0.43% among 200,000;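 also: plate controls were neutral wells for no effect and buffer without enzyme for full effect; nearly all actives have a fitted effect of over 40% in size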
# Target sequence (P25779 123-467 limits assumed): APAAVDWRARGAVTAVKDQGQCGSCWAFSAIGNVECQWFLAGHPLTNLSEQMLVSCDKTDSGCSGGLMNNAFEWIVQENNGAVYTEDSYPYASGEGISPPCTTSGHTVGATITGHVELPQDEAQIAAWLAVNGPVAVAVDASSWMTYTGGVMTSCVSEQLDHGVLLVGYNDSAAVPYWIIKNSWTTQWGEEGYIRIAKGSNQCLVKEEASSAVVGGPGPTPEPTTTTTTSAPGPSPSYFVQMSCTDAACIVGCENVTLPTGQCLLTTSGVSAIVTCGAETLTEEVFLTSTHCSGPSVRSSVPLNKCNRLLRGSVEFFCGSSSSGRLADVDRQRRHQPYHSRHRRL
#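 In this qHTS format, compounds are incubated with 1.5 nM cruzain for 15 min at room temperature before 2 uM Z-FR-AMC is added. Release of AMC is followed at 360/450 nm, and progress is taken as the 60 s fluorescence difference.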
# NS1 function inh = blocks influenza NS1 protein function; Potency, µM (highest dose often 46.1 µM), for inactives: at the top dose activity, positive = more growth; hit rate 0.4% among 270,000; AID 2326; calls by dose curve; also: actives are rising curves; nearly all actives have a fitted effect of over 50% in size
#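 Compounds were scored for reversing the slow growth caused by influenza A NS1 in S. cerevisiae, measured by optical density at 600 nm. Assay medium contained 2% galactose at pH 6.0; NS1-free yeast of the same strain were the positive control.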
# Cruzain inh noDet = inhibitors of Trypanosoma cruzi cruzain without detergent; purified cruzain, Z-FR-AMC fluorescence, no detergent; Potency, µM, without a hit: max response, negative = inhibition, usual class: inhibitors; hit rate 2.3% among 200,000; AID 1476;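 also: plate controls were enzyme without inhibitor for no effect and buffer without enzyme for full effect; nearly all actives have a fitted effect of over 40% in size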
#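 Purified cruzain at 1.5 nM, pre-incubated 15 min with compound at room temperature in 100 mM sodium acetate pH 5.5, 5 mM DTT, 0.00005% Triton X-100. Reaction started with 2 uM Z-FR-AMC; AMC fluorescence increase over 60 s gives rate.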
# * hit, by the source's call; ? = inconclusive; · = no result shown. Unless noted, calls follow the shape of the dose curve; as a rule, active = well fitted curve in the direction sought with a large enough effect; inconclusive = small, poorly fitted or top-dose-only effect, or another doubt; inactive = no such curve, though single readings can be large; an effect the other way counts as inactive or inconclusive. Potency is read from the fitted curve at half-maximal effect.
SMILES,Cruzain inh Det,NS1 function inh,Cruzain inh noDet
O=C(Nc1nnc(C2CC2)s1)c1cc(S(=O)(=O)N2CCN(c3ccccc3)CC2)ccc1Cl,2.9%,?,?
CCCn1c(-c2ccc(F)cc2)nc2c(NCCCCN(C)C)nc(C)nc21,-7.8%,·,1.6%
O=c1c2ccc(Cl)cc2[nH]c(=S)n1CCC1=CCCCC1,-0.7%,14.7%,20µM*
CCOC(=O)c1c(NC(=S)Nc2ccccc2)sc2c1CC(C)(C)SC2,-4.2%,28.2%,12.6µM*
CCCCN(C(C)=O)C1CC(=O)N(c2ccc(OCCC)cc2)C1=O (stereo not given),·,-1.6%,·
COc1cccc(-n2cc(C(=O)NCCc3cccc(C)c3)c3ccccc3c2=O)c1,-4.3%,·,13.8%
COCCCN=C1NN=C(c2cc(C)n(-c3ccccc3)c2C)CS1,-6.9%,15.0%,-4.6%
COC(=O)c1c(NC(=S)Nc2ccc(CC(=O)O)cc2)sc(C)c1C,-11.0%,25.1%,7.8%
Cc1ccc(S(=O)(=O)Oc2ccc(/C=C(/NC(=O)c3ccccc3)C(=O)Nc3ccccc3)cc2)cc1,1.5%,?,12.6µM*
O=c1c(-c2cc(F)cc(F)c2)nc2cncnc2n1Cc1ccc(F)cc1,3.8%,·,-1.9%
COc1ccc(NC(=O)/C(=C\c2ccc(OS(=O)(=O)c3ccc(C)cc3)cc2)NC(=O)c2ccccc2)cc1,2.6%,29.1%,7.94µM*
O=C(Nc1nnc(C2CC2)s1)c1ccc(Cl)c(S(=O)(=O)N2CCc3ccccc3C2)c1,-5.3%,4.9%,25.1µM*
CCCCCCc1cc2cc(-c3nnc(-c4ccccc4O)o3)c(=O)oc2cc1O,-2.3%,2.3%,-9.5%
Cc1ccc(Cl)cc1N1CCN(C(c2ccc(C#N)cc2)c2nnnn2C2CCCC2)CC1 (stereo not given),1.9%,1.2%,20µM*
Nc1ccc(Nc2ccccc2N)cc1,-9.1%,13.5%,25.1µM*
Cc1ccc(NC(=O)/C(=C/c2ccncc2)NC(=O)c2ccccc2)cc1,-4.1%,-8.7%,-8.0%
COc1ccccc1[C@@H]1C(c2ccccc2)=NN(c2ccc(Br)cc2)[C@H]1C(=O)N1CCOC1=O,0.0%,·,17.8µM*
Nc1cc(C(=O)O)ccc1Nc1ccccc1,-1.1%,8.1%,-4.5%
CCc1nn(CCCC(=O)N2CCN(c3cc(Cl)ccc3C)CC2)c(=O)c2cc3occc3n12,-6.3%,·,?
CNc1oc(/C=C/c2ccccc2)nc1C#N,25.1µM*,-6.6%,?
C=Cc1cccc(C)c1,2.5%,·,-7.8%
CCc1cc2c(cc3c(=O)n(CC(=O)NC4CCCCC4)ncn32)s1,0.5%,·,-10.9%
O=C(NCCc1cccs1)C12CN(Cc3ccccc3)CC1C(c1cccc([N+](=O)[O-])c1)=NO2 (stereo not given),3.3%,-5.5%,12.6µM*
CCCCN=C1NN=C(c2cc3ccccc3o2)CS1,-9.4%,-17.6%,7.94µM*
Cc1ccc2c(c1)[nH]c1c(=O)n(CCC3=CCCCC3)cnc12,4.5%,-2.8%,20µM*
SMILES,Cruzain inh Det,NS1 function inh,Cruzain inh noDet
Nc1cccc(S(=O)(=O)O)c1,-1.5%,·,-1.9%
CCOC(=O)c1c(NC(=S)NC)sc2c1CC(C)(C)SC2,-26.2%,1.0%,-23.9%
CN(c1ccccc1)S(=O)(=O)c1ccc(NC(=S)NC(=O)c2ccccc2)cc1,1.8%,5.6%,?
O=C(Nc1nnc(S(=O)(=O)N2CCc3ccccc32)s1)c1ccccc1Cl,-0.7%,·,-6.5%
Nc1[nH]c(=O)nc2c1ncn2[C@H]1O[C@@H](CO)[C@@H](O)[C@@H]1O,5.0%,0.0%,3.6%
CCOC(=O)c1sc(NC(=O)CSc2nc3c(c(=O)n2-c2ccc(F)cc2)SCC3)c(C(=O)OCC)c1C,-2.7%,8.4%,25.1µM*
CC(C)c1cc2c(c(O)c1O)[C@@]1(C(=O)O)CCCC(C)(C)[C@@H]1CC2,-6.1%,·,5.8%
CCOc1ccccc1N1C(=O)CC(N(O)c2ccccc2)C1=O (stereo not given),-1.2%,1.0%,-4.9%
CCOc1ccc(C2SCC(=O)N2c2c(C)n(C)n(-c3ccccc3)c2=O)cc1 (stereo not given),0.6%,-2.7%,-7.1%
C[C@]12C=CC(=O)C=C1CCC1C2C(=O)C[C@]2(C)C1CC[C@]2(O)C(=O)CO (stereo not given in full),7.0%,·,8.0%
Cc1ccccc1NC(=O)CCC(=O)OCC(=O)c1ccc(-c2ccccc2)cc1,2.8%,12.7%,12.6µM*
COc1ccc2nc(/C=N/NC(=O)[C@H](C)NC(=O)OC(C)(C)C)ccc2c1,-24.1%,1.9%,31.6µM*
CCCCCOc1ccc(N2C(=O)CC(N(O)c3ccccc3)C2=O)cc1 (stereo not given),-1.1%,?,25.1µM*
COc1cc2c(cc1OC)[C@]13CC[N@+]4(C)CC5=CCO[C@H]6CC(=O)N2[C@@H]1C6[C@@H]5C[C@]34O (stereo not given in full),2.1%,4.4%,-3.9%
COCCNc1oc(/C=C/c2ccccc2)nc1C#N,·,-4.6%,·
Cc1ccc2[nH]c3c(=O)n(CCC4=CCCCC4)cnc3c2c1,0.3%,6.2%,-20.0%
Cc1ccc(Cl)cc1N1CCN(C(c2cccnc2)c2nnnn2C2CCCCC2)CC1 (stereo not given),-6.1%,-51.5%,11.3%
Cc1ccc2cc(/C=N/NC(=O)[C@H](C)NC(=O)OC(C)(C)C)c(Cl)nc2c1,-1.2%,9.0%,2.5%
CCCCCCc1cc2cc(S(=O)(=O)c3ccc(F)cc3)c(=O)oc2cc1O,-6.5%,-6.9%,25.1µM*
COc1ccccc1C1C(C(=O)Nc2ccccc2)=C(C)Nc2nc(-c3ccccc3)nn21 (stereo not given),-6.2%,·,?
CC[C@@H]1C(c2cccc(C)c2)=NN(c2ccccc2)[C@H]1C(=O)N1CCOC1=O,0.6%,·,2.9%
CC(=O)N/C(=C/c1ccc(OS(=O)(=O)c2ccc(C)cc2)cc1)C(=O)Nc1ccc(C(=O)O)cc1,·,10.5%,·
CCOc1ccc(-n2c(SCC(=O)Nc3ccc(OC)cc3)nc3c(c2=O)SCC3)cc1,-1.4%,-8.5%,-5.5%
CC(C)=C[C@H]1[C@@H](C(=O)OCc2cc3c(cc2Cl)OCO3)C1(C)C,0.1%,-12.9%,-6.2%
Cc1ccc(S(=O)(=O)Oc2ccc(/C=C(/NC(=O)c3ccccc3)C(=O)NCCC(=O)O)cc2)cc1,·,9.4%,·
SMILES,Cruzain inh Det,NS1 function inh,Cruzain inh noDet
C=CCN1C(=O)C(CC(C)C)NC1=S (stereo not given),1.2%,·,0.9%
CCc1nnc(NC(=O)c2ccc(Cl)c(S(=O)(=O)N3CCc4ccccc43)c2)s1,-4.7%,13.9%,12.6µM*
COCCn1c(=O)c(-c2cn(C)c3ccccc23)nc2cnc(Oc3ccc(OC)cc3)nc21,0.1%,·,-1.3%
Cc1cccc(C2=NN(c3ccc(Br)cc3)[C@@H](C(=O)N3CCOC3=O)[C@@H]2c2ccc(Cl)cc2)c1,3.0%,·,8.91µM*
Cc1ccc2cc(CN(Cc3ccc4c(c3)OCO4)Cc3nnnn3Cc3ccco3)c(=O)[nH]c2c1C,-1.2%,-1.4%,31.6µM*
CCC1=C2CC[C@H]3C(=O)NC(=O)[C@H]3[C@H]2[C@@]2(C)C(=NCC(=O)OC)OC(=O)N2C1=O,2.3%,·,-2.2%
c1ccc(C(CCN2CC3CCC(CC3)C2)c2ccccc2)cc1,1.0%,-8.2%,-2.6%
CCn1c(-c2ccccn2)nc2cc(S(=O)(=O)N(C)C)ccc21,·,-17.9%,·
CC(C)c1cccc2c([Si](C)(C)C)c3c(nc12)-c1cccc(=O)n1C3,-14.2%,·,?
COc1cccc(/C(O)=C/c2nc3ccc(C(=O)NCCc4cccc(C)c4)cc3[nH]c2=O)c1,-2.6%,20.6%,20µM*
COc1cccc(C(=O)Nc2cc(C(=O)NCCc3ccccc3)ccc2Cl)c1,2.4%,-4.7%,1.0%

# From PubChem
